Rows were chosen to be rich in hits. Some 5.7% of all compounds tested hit in one or more screens of this group.
VP16 counter = counter-screen for ROR gamma inhibitors: Gal4-VP16 reporter; Drosophila S2 Gal4-VP16 UAS-luciferase, luminescence, 20 h; Potency, µM (titrated, usually from 53.6 µM), inactives show at the top dose activity, negative = inhibition, hits mostly inhibitors; 310,000 tested, 3.5% active;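 further: Gal4-VP16 expression switched on by copper sulfate through the metallothionein promoter; nearly all actives have a fitted effect of over 50% in size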
B2AR arrestin = recruits beta-arrestin to the human beta2-adrenergic receptor. P07550. beta-arrestin recruitment to beta2AR, cell-based reporter. Potency, µM (top dose mostly 46.1 µM), without a hit: top-dose activation, usual class: activators. 330,000 tested, 0.02% active;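 further: 0% = DMSO controls and full agonism = EC100 isoproterenol or metaproterenol; nearly all actives have a fitted effect of over 65% in size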
NPSR antag = blocks cAMP signaling of the human neuropeptide S receptor; Q6W5P4; CHO-NPSR cells, cAMP TR-FRET, antagonist mode; Potency, µM (series often up to 38.3 µM), for inactives: top-dose activity change, negative = inhibition, usual class: inhibitors; 220,000 tested, 1% active; AID 1461; further: nearly all actives have a fitted effect of over 50% in size
RORgamma inh = inhibitors of mouse ROR gamma transcriptional activity; P51450; Drosophila S2 Gal4-RORgamma UAS-luciferase reporter, 20 h; Potency, µM (doses to about 53.6 µM), without a hit: at the highest dose activity change, negative = inhibition, usual class: inhibitors; 310,000 tested, 5.4% active; AID 2551; further: nearly all actives have a fitted effect of over 60% in size
Target sequence (P51450 whole entry, looked up, the tested form may be a part): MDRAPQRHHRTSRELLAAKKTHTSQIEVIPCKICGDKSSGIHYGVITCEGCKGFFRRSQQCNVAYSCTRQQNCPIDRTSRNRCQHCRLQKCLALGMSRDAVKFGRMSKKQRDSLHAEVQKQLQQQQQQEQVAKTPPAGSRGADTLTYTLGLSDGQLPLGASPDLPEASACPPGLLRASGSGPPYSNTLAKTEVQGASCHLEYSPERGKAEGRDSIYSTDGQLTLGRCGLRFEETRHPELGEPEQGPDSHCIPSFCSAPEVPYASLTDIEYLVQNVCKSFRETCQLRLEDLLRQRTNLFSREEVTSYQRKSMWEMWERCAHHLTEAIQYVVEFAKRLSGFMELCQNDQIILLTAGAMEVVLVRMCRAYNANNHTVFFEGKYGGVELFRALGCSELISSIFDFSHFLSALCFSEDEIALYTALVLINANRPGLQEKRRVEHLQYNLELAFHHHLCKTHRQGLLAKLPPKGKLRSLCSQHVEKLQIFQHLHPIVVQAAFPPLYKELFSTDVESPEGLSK
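Compounds are pin-transferred onto Drosophila Schneider cells expressing a copper-inducible Gal4–ROR gamma transactivation domain fusion. After 1 hr, copper sulfate is added to 700 uM final; luciferase is read 20 hr later.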
* marks the source's active call; other numbers are inactive results; u = inconclusive; x = no result given; [ ] = remark or other dose. The call rests on the fitted dose curve; in most records, active means well fitted curve in the direction sought with a large enough effect; inconclusive means small, poorly fitted or top-dose-only effect, or another doubt; inactive means no such curve, though single readings can be large; an effect the other way counts as inactive or inconclusive. Unless noted, on the % scale 0 is the no-effect control and ±100 the full control effect; potency means the concentration at half of the fitted maximal effect.

SMILES	VP16 counter	B2AR arrestin	NPSR antag	RORgamma inh
Cc1ccc(S(=O)(=O)N2CCN(C(=O)Cn3cnc4c3c(=O)n(C)c(=O)n4C)CC2)cc1C	x	0%	x	x
O=C(CC12CC3CC(CC(C3)C1)C2)N/N=C\c1ccc[nH]1	16µM*	0%	9%	7.9µM*
CCc1cccc(C)c1NC(=S)N(CCOC)C(C)c1ccco1 (stereo not drawn)	0%	0%	-16%	10µM*
COc1ccccc1N1CCN(C2=Nc3cccc4cccc2c34)CC1	u	0%	-45%	16µM*
CC(C)c1ccc(/C=N/n2c(-c3ccccc3)n[nH]c2=S)cc1	3.2µM*	0%	x	4µM*
CC1CCC2C(=O)N(c3ccc(C(=O)Oc4cccc5cccnc45)cc3)C(=O)C2C1 (stereo not drawn)	3.2µM*	u	-26%[46.1 µM]	6.3µM*
CN(C)c1cccc(/C=C(\C#N)c2ccccc2)c1	-21%	8%	-19%	-33%
CCOc1ccc(-c2noc(CCC(=O)O)n2)cc1	1.4µM*	0%	-4%[46.1 µM]	0.35µM*
COC(=O)c1c(C(=O)OC)c(-c2ccc(Br)cc2)n2c1CS(=O)C2 (stereo not drawn)	-1%	-1%	x	-1%
Cc1ccc(Cn2c(N/N=C/c3ccncc3)nc3c2c(=O)n(C)c(=O)n3C)cc1	10µM*	-1%	27%	-44%
O=C(NNc1nc2cc3c(cc2s1)OCO3)c1ccc(F)cc1	u	-1%	5%	1.3µM*
COc1ccc2[nH]c3c(N4CC(C)OC(C)C4)ncnc3c2c1 (stereo not drawn)	-1%	0%	-12%[46.1 µM]	20%
COc1cc(/C=N/NC(=O)c2cccc(NC(=O)c3ccccc3)c2)ccc1O	12%	0%	x	u
COc1cc(C(=O)NC(=S)N2CCCCCC2)cc(OC)c1OC	2.8µM*	0%	13%	0.89µM*
CC(C)(C)c1ccc(C(=O)c2c[nH]c(C(=O)NCC3CCCO3)c2)cc1 (stereo not drawn)	13µM*	0%	-16%[46.1 µM]	u
N#Cc1ccccc1OCC(=O)NC(=O)NCc1ccco1	-5%	0%	5%	22%
Cc1ccc(C)c(SCC(=O)NNC(=O)c2csc(N3CCOCC3)n2)c1	u	-1%	x	8.9µM*
CN(C)c1ccc(/C=N/NC(=O)C(O)(c2ccccc2)c2ccccc2)o1	11µM*	0%	-26%[46.1 µM]	8.9µM*
CC(=O)Oc1cccc(N2C(=O)c3cccc4c([N+](=O)[O-])ccc(c34)C2=O)c1	5.6µM*	4%	x	8.9µM*
Cc1ccc(NC(=O)c2ccc(Cl)c(N3C(=O)C=CC3=O)c2)cc1	3.2µM*	0%	u	7.9µM*
Cc1nc2cnc(N3CCN(C)CC3)nc2n(C)c1=O	1%	x	x	1%
O=C(O)COc1ccccc1/C=N/n1c(C2CCCCC2)n[nH]c1=S	-8%	0%	x	-31%
O=C(Nc1nccs1)c1cc(-c2ccco2)nc2ccccc12	7%	-2%	3%	-27%
Cc1ccc(OCC(=O)NNC(=S)NC(=O)C2CCCCC2)c(C)c1	-16%	0%	x	10µM*
Cc1cc(OCC(=O)Nc2ccncc2)ccc1Cl	11µM*	-1%	x	u
SMILES	VP16 counter	B2AR arrestin	NPSR antag	RORgamma inh
Cc1[nH]n(-c2ccccc2)c(=O)c1/C=N/N1CCOCC1	-10%	0%	2%	-7%
CC(C)NC(=S)N=Nc1c(O)[nH]c2ccc(C(C)C)cc12	4.5µM*	-2%	-8%[46.1 µM]	5µM*
CCOc1ccc(S(=O)(=O)Nc2ccc(C(=O)NCC(C)(C)N3CCOCC3)cc2)cc1	x	-1%	x	x
COc1cc(/C=N/NC(=Nc2ccc(C)cc2)c2nc3ccccc3s2)ccc1O	u	-1%	10µM*	7.1µM*
S=c1[nH]nc(COc2ccccc2)n1/N=C/c1ccc(Cl)c(Cl)c1	-17%	0%	x	u
CC(C)CN(C(=O)CCC(=O)OCc1ccc(Cl)cc1Cl)c1c(N)n(CC(C)C)c(=O)[nH]c1=O	x	0%	x	x
Cc1ccc(C)c(CSC2=NCCN2S(=O)(=O)c2ccccc2)c1	-26%	-1%	x	u
CC(Sc1nc2sc3c(c2c(=O)n1-c1ccccc1)CCCC3)C(=O)O (stereo not drawn)	-6%	1%	u	24%

High-throughput results as filed in PubChem BioAssay.
